High-throughput results as filed in PubChem BioAssay.
Shown is part of a subset that was picked to be rich in hits.
Pin1 inh = qHTS Assay to Find Inhibitors of Pin1; AID 504891, 2011; Pin1 FP peptide displacement, HiFluor488, 10 min; Potency, µM (top dose mostly 115 µM), without a hit: at the highest dose activity, negative = inhibition, actives largely listed as inhibitors; 390,000 compounds, 0.009% hits; Peptidyl-prolyl cis-trans isomerase NIMA-interacting 1 (Homo sapiens), Q13526; active means well fitted inhibition curve with a large enough effect in the polarisation, with a control signal flat, not every such curve was filed as active; inconclusive means small, poorly fitted or top-dose-only effect, or effect the other way, or a change in a side signal; inactive means no such curve, though single readings can be large or run the other way; the % refers to the polarisation; further: potency means the concentration at half of the fitted maximal effect
Target sequence (Q13526 whole entry, looked up): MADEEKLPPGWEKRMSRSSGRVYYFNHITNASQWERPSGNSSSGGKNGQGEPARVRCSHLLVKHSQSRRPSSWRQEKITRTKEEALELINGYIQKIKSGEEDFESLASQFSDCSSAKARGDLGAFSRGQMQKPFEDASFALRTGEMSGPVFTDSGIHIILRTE
PI5P4K alpha inh = qHTS for Inhibitors of phosphatidylinositol 5-phosphate 4-kinase (PI5P4K). Phosphatidylinositol 5-phosphate 4-kinase type-2 alpha (Homo sapiens), P48426. PI5P4Kalpha enzyme, ADP-Glo luminescence, 60 min; hits give low values. max response, %. 330,000 compounds, 1.2% hits. AID 652105, 2013; active means max response of -50% or lower; inconclusive means between -30% and -50%; inactive means -30% or higher; further: value at the top dose of about 77 µM
Target sequence (P48426 whole entry, looked up): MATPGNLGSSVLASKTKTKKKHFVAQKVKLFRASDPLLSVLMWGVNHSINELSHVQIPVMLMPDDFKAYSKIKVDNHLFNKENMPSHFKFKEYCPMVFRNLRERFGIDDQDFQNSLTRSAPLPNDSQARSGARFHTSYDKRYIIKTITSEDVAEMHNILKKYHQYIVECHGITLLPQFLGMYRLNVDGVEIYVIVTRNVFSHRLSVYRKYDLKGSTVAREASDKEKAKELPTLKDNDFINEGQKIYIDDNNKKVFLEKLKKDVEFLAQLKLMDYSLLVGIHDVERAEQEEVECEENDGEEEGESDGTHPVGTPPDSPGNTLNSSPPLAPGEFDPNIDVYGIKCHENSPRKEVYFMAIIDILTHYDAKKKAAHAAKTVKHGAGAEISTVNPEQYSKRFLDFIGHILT
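Compounds were pin-transferred onto PI5P4Kalpha and substrate in HEPES pH 7.4 buffer with EGTA, CHAPS and 5% DMSO. ATP (5 microM final) started the reaction, which ran 60 minutes at room temperature before ADP-Glo detection.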
PGK inhibitor = qHTS Assay to Find Inhibitors of Phosphoglycerate Kinase. 380,000 compounds, 0.043% hits. AID 602233, 2012. PGK/GAPDH coupled, Kinase-Glo luminescence, 60 min. Potency, µM (doses to about 57.5 µM), without a hit: at the highest dose activity change, negative = inhibition, actives largely listed as inhibitors. Phosphoglycerate kinase, glycosomal (Trypanosoma brucei brucei), P07378; further: potency means the concentration at half of the fitted maximal effect; nearly all actives have a fitted effect of over 60% in size
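Recombinant glycosomal PGK reaction used 1,3-bisphosphoglycerate generated in-well by GAPDH (100nM final) in 100mM TEA pH 7.6, 5mM MgCl2, 0.01% Tween-20. After 60 minutes at room temperature, ATP was read by Kinase-Glo Plus luminescence end-point.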
Tb PFK inh = qHTS Assay to Find Inhibitors of T. brucei phosphofructokinase; T. brucei PFK, ADP-Glo luminescence; Potency, µM (doses to about 57.5 µM), inactives show at the highest dose activity, negative = inhibition, hits mostly inhibitors; 330,000 compounds, 0.17% hits;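 further: potency means the concentration at half of the fitted maximal effect; 0% = uninhibited 1x PFK enzyme wells and -100% = no-enzyme wells; nearly all actives have a fitted effect of over 60% in size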
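Activity is normalized to no-enzyme wells (full inhibition) and 1.25 nM enzyme wells (no inhibition). Reaction: 0.5 mM F6P, 0.1 mM ATP, 45 min RT, ADP-Glo luminescence; concentration-response curves fitted and classed by quality.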
PI4K2A block = qHTS for small molecular inhibitors of PI4K2A; purified PI4K2A, ADP-Glo luminescence, 1 h; hits give low values; activity change, negative = inhibition, % at 76.9 µM; 420,000 compounds, 0.13% hits; in the data active means activity change below about -50%; inconclusive means mostly about -30% to -49%;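 further: -100% = wells without enzyme as full effect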
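Compounds are screened against recombinant PI4K2A using PI as substrate and ATP, the latter dispensed at 300 microM. Reactions run one hour at ambient temperature before ADP-Glo detection; full inhibition defined by wells lacking enzyme.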
* hit, by the source's call; i = inactive; ? = inconclusive; / = not tested or not shown; [ ] = remark or other dose. Unless noted, the call rests on the fitted dose curve; in most records, active means well fitted curve in the direction sought with a large enough effect; inconclusive means small, poorly fitted or top-dose-only effect, or another doubt; inactive means no such curve, though single readings can be large; an effect the other way counts as inactive or inconclusive. Unless noted, on the % scale 0 is the no-effect control and ±100 the full control effect.

SMILES	Pin1 inh	PI5P4K alpha inh	PGK inhibitor	Tb PFK inh	PI4K2A block
CCn1c(SCC(=O)N2CCCC2)nc2ccccc2c1=O	2%	/	0%	-4%	-4
ClN=C1C=CC=CC1=NCl	/	-77*	/	/	?
CC1=NN(c2nc(-c3ccc(C)cc3)cs2)C(=O)C1N=Nc1cccc(O)c1 (stereo not drawn)	6%	-71*	-4%	14%	-5
CC(C)(C)c1ccc(C(=O)O/N=C(\N)c2ccccn2)cc1	-2%	-4	-10%	-1%	?
Cc1nn(-c2ccc(Cl)cc2)c(Cl)c1/C=N/NC(=O)c1ccc(NS(=O)(=O)c2cccs2)cc1	30%	-66*	-9%	/	-3
Nc1ccc(C(=O)Nc2ccc3c(O)cc(S(=O)(=O)O)cc3c2)cc1	17%	-52*	-10%	/	-2
CN(Cc1ccccc1)C(=O)c1csc([C@@H]2C[C@H](O)[C@@H](CO)O2)n1	/	0	/	/	1
Cc1ccc(C(c2c(O)nc3n(c2=O)CCS3)c2c(O)nc3n(c2=O)CCS3)cc1	-5%	-27	-1%	11%	-52*
O=C(O)c1ccc(C=C(c2nc3ccccc3s2)c2nc3ccccc3s2)cc1	-18%	11	-7%	28%	0
O=C(CSc1nnc(Nc2ccccc2)s1)NCc1ccco1	-3%	0	6%	1%	1
C/C(=N/NC(=O)c1cccs1)c1c(C)[nH]n(-c2nc3ccccc3s2)c1=O	-1%	?	?	-8%	-66*
OCC#CCSc1nnc(-c2ccc(Br)cc2)o1	-3%	/	-1%	5%	-3
COc1cc(/C=C(\C#N)C(=O)N2CCOCC2)cc(Br)c1O	3%	-61*	/	0%	0
Cc1ccc(OCc2nnc(SCC(=O)c3ccc4ccccc4c3)n2-c2ccc(Cl)cc2)cc1	/	/	/	/	4
Cc1c(Cl)cnc(NC(=O)COC(=O)c2ccc([N+](=O)[O-])s2)c1Cl	?	-79*	-8%	-11%	-7
S=c1ncc2[nH]c(=S)[nH]c2[nH]1	5%	-84*	-11%	/	-8
O=C1CCc2cc(Cl)c(S(=O)(=O)Nc3ccc(Cl)c(Cl)c3)cc2N1	7%	/	/	/	/
N=C1SCC(=O)N1c1ccccc1Cl	0%	-9	-5%	-10%	-1
Cc1ccc(C)c(N2C(=N)S/C(=C\c3ccc(-c4ccccc4C(=O)O)o3)C2=O)c1	64%	-52*	0%	3%	-22
O=Cc1ccc(O)c(O)c1O	/	/	/	/	-3
Nc1ncnc2c1ncn2[C@H]1C[C@H](O)[C@@H](CO)O1	-3%	4	-9%	-2%	?
O=C(OC12CCCN(C1)/C(=C/c1cccc(Cl)c1)C2)c1ccccc1 (stereo not drawn)	/	/	/	/	0
CCCCCCCC(=O)[O-].CCCCCCCC(=O)[O-].[Zn+2]	/	/	/	/	-10
CC(C)S(=O)(=O)c1nsc2nc(=O)c(/C=C3\C=Nc4ccccc43)c(N)n12	?	-79*	0%	4%	1
O=C1CSC(=S)N1N=Cc1ccc2c(c1)OCO2	31%	-51*	-11%	/	-14
SMILES	Pin1 inh	PI5P4K alpha inh	PGK inhibitor	Tb PFK inh	PI4K2A block
CCCC1CCC2(CC1)CCC2OC(=S)Nc1cccc(Cl)c1 (stereo not drawn)	/	/	/	/	8
CN1CCN(c2cccc(CNc3nn4c(=O)c5ccccc5nc4s3)c2)CC1	-36%	/	/	/	/
Cc1cc2nc(-c3ccc(SCc4ccc(C(=O)O)cc4)nc3)[nH]c2cc1C	?	-64*	-10%	10%	0
Cc1cc(C)cc(-c2c(C(=O)c3ccc(Br)cc3)[nH]c(N)c2C(=O)NCc2ccc(Cl)cc2)c1	/	/	/	/	1
Fc1ccccc1Nc1n[nH]c(=S)s1	4%	-74*	-1%	-24%	0
CCCCN(C(=O)c1cc(-c2ccco2)nc2ccccc12)c1c(N)n(CCCC)c(=O)[nH]c1=O	25%	-57*	-9%	-24%	-10
CCCCNC(=O)C[C@H]1C[C@@]2(C(=O)OC)C(=C[C@H](COCc3ccccc3)O[C@@H]2C)N(Cc2ccco2)C1=O	/	/	/	/	1
O=C(CN(CCc1ccccc1)S(=O)(=O)c1ccc(F)cc1)N1CCOCC1	/	/	/	/	0
C#CCN1CC(N(C)CCOC(=O)c2ccc(OC)c(OC)c2)CS1(=O)=O (stereo not drawn)	/	/	/	/	-2
Oc1ccc2c(c1)OCC1(O)Cc3cc(O)c(O)cc3C21 (stereo not drawn)	?	-88*	-4%	/	-3
O=c1c(C(c2c(O)nc3n(c2=O)CCS3)c2cccc3ccccc23)c(O)nc2n1CCS2	?	-76*	-12%	3%	-16
c1ccc(P(c2ccccc2)c2cnc3ccccn23)cc1	-1%	/	/	/	/
COCCN(C(=O)c1cc(-c2ccco2)nc2ccccc12)c1c(N)n(Cc2ccccc2)c(=O)[nH]c1=O	?	-84*	-12%	-26%	-11
N#CCn1cnc2sc(-c3ccccc3)cc2c1=O	40%	-52*	0%	-6%	6
S=c1[nH]nc(-c2cc(-c3ccccc3)n[nH]2)n1N=Cc1c[nH]c2ccccc12	/	/	/	/	-3
N#CC1=C(N)NC(SCc2ccccc2)=C(C#N)C12CCCC2	3%	-63*	-8%	-4%	-5
Oc1c(N=Nc2nn[nH]n2)ccc2ccccc12	/	-82*	/	/	?
CC(=O)OCC1=C(C(=O)OC(C)(C)C)N2C(=O)[C@@H](NC(=O)Cc3ccccc3)[C@H]2SC1	?	-51*	-1%	/	-5
CC1CCC2(CCC(=O)N2CCCOC(=O)NC(C)(C)C)CC1 (stereo not drawn)	/	/	/	/	0
O=C(N/N=C/c1ccc([N+](=O)[O-])o1)c1ccc(NS(=O)(=O)c2cccs2)cc1	?	-62*	i	0%	-6
Cc1cc(=O)oc2cc(NC(=S)NCc3ccccn3)ccc12	1%	-1	i	1%	1
CC(C)(C)NC(=O)C(c1ccccc1)n1c(=O)c(-c2ccco2)nc2ccccc21 (stereo not drawn)	/	-54*	/	/	-10
Cc1cc(C)nc(SCC(=O)Nc2sc3c(c2C#N)CCC(C)C3)n1 (stereo not drawn)	-3%	-5	-12%	/	0
O=c1c2ccccc2sc2nc(C3CCCCC3)n(Cc3ccco3)c(=O)c12	65%	/	-10%	-29%	0
Fc1ccc(-[n+]2nc(Nc3ccccc3)sc2-c2c(Cl)cccc2Cl)cc1	-1%	-14	-1%	3%	4
CCC1(c2ccccc2)NC(=O)N(CC(=O)N2CCN(S(=O)(=O)c3ccccc3)CC2)C1=O (stereo not drawn)	-7%	-65*	i	0%	-4
O=C1CC(=O)N(CCc2ccccc2)C(=O)N1CCc1ccccc1	?	?	8%	0%	-65*
O=C(NCc1ccco1)C1CCN(S(=O)(=O)N2CCOCC2)CC1	-6%	/	1%	-7%[0.46 µM]	-85*
CCn1cnc2sc(-c3ccccc3)cc2c1=O	0%	0	4%	0%	-21
